Assay outcomes as filed in PubChem.
Sampled rows, rich in hits. Any-hit rate of the full collection: about 12%.
JMJD2A Tudor: qHTS Assay for Inhibitors of JMJD2A-Tudor Domain; AlphaScreen JMJD2A-Tudor / H3K4me3 peptide binding; Potency, µM (titrated, usually from 114 µM), for the others: top-dose activity change, negative = inhibition, usual class: inhibitors; Lysine-specific demethylase 4A (Homo sapiens), O75164; 390,000 tested, 4.4% active; note: % is set by controls: 0 for no effect and ±100 for the full control effect; nearly all actives have a fitted effect of over 50% in size
BAZ2B block: qHTS Assay for Inhibitors of BAZ2B; AlphaScreen BAZ2B-H3K14Ac peptide displacement; 360,000 tested, 4.4% active; Bromodomain adjacent to zinc finger domain protein 2B (Homo sapiens), Q9UIF8; Potency, µM (titrated, usually from 114 µM), inactives show at the highest dose activity change, negative = inhibition, hits mostly inhibitors; note: % is set by controls: 0 for no effect and ±100 for the full control effect; nearly all actives have a fitted effect of over 60% in size
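BAZ2B (50 nM) with biotin-H3(5-23)K14Ac peptide (50 nM) in PBS pH 7.4, 0.01% Tween-20, preformed 30 min, then compound 30 min at room temperature; top concentration 110uM. AlphaScreen streptavidin donor/nickel chelate acceptor beads (10 ug/mL final), 20 min dark, signal read.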
HP1b chromo inh: HTS for Inhibitors of HP1-beta Chromodomain Interactions with Methylated Histone Tails; Chromobox protein homolog 1 (Homo sapiens), P83916; AlphaScreen HP1-beta / biotin-H3K9me3 peptide binding; Potency, µM (doses to about 114 µM), for inactives: at the highest dose activity change, negative = inhibition, hits mostly inhibitors; 390,000 tested, 0.56% active; note: nearly all actives have a fitted effect of over 70% in size
Target sequence (P83916 whole entry, looked up): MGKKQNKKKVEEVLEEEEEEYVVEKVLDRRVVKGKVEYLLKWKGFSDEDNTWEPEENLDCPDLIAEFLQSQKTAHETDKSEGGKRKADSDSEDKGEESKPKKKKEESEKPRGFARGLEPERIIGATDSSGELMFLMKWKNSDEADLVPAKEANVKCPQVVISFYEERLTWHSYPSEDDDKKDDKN
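Compound inhibition of the preformed complex between 50 nM HP1-beta and 50 nM biotinylated H3K9me3 peptide was read by AlphaScreen. Buffer was PBS pH 7.4 with 0.01% Tween-20. Incubations ran 30 min at room temperature, with 10 ug/mL donor/acceptor beads.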
Sfp inh: qHTS Assay for Inhibitors of Bacillus subtilis Sfp phosphopantetheinyl transferase (PPTase); 4'-phosphopantetheinyl transferase ffp (Bacillus subtilis), Q9F4F7; Biochemical Sfp PPTase activity, qHTS; Potency, µM, for the others: largest response in the series, negative = inhibition, hits mostly inhibitors; 310,000 tested, 3.5% active; AID 1490, 2009;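 note: the enzyme is Sfp with the accession as filed and its product quenches rhodamine fluorescence; 0% = enzyme reaction without inhibitor and -100% = no enzyme wells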
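Buffer: 50 mM Hepes-Na pH 7.6, 10 mM MgCl2, 0.01% Nonidet P-40, 0.01% BSA. Enzyme 15 nM, pre-exposed to compound 15 min; substrates then added and fluorescence change tracked over 30 min.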
G9a inh: qHTS Assay for Inhibitors of Histone Lysine Methyltransferase G9a | 350,000 tested, 8.8% active | Histone-lysine N-methyltransferase EHMT2 (Homo sapiens), Q96KQ7 | AID 504332, 2011 | Potency, µM (series often up to 102 µM), for inactives: at the top dose activity, negative = inhibition, hits mostly inhibitors | G9a H3K9 monomethylation, AlphaScreen, 2 h; note: % is set by controls: 0 for no effect and ±100 for the full control effect; nearly all actives have a fitted effect of over 75% in size
Target sequence (Q96KQ7 913-1193 limits assumed): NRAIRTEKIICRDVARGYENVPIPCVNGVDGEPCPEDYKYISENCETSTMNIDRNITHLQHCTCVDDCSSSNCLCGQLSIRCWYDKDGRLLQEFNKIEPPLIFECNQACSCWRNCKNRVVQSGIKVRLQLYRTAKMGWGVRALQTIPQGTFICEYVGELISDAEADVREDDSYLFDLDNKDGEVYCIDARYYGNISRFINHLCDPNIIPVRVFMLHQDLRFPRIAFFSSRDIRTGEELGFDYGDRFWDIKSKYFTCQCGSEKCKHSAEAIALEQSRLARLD
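G9a (20 nM) preincubated 15 min RT with compounds, then 500 nM biotinylated H3K9 peptide and 20 uM SAM added; 2 h RT reaction. Monomethyl-H3K9 product detected by AlphaScreen with anti-H3K9me1 antibody, streptavidin donor and anti-rabbit IgG acceptor beads.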
PLK1 PBD block: qHTS for Inhibitors of PLK1-PDB (polo-like kinase 1 - polo-box domain): Primary Screen; Plk1 PBD binding of FITC phosphopeptide, fluorescence polarization; Potency, µM, for inactives: max response, negative = inhibition, most hits filed as inhibitors; 360,000 tested, 2.8% active; note: series mostly up to about 57 µM; % is set by controls: 0 for no effect and ±100 for the full control effect; nearly all actives have a fitted effect of over 65% in size
* marks the source's active call; other numbers are inactive results; ? = inconclusive; . = not tested or not shown; [ ] = remark or other dose. Calls come from the whole dose curve; as a rule, active = well fitted curve in the direction sought with a large enough effect; inconclusive = small, poorly fitted or top-dose-only effect, or another doubt; inactive = no such curve, though single readings can be large; an effect the other way counts as inactive or inconclusive. Potency is the fitted concentration of half-maximal effect.

SMILES	JMJD2A Tudor	BAZ2B block	HP1b chromo inh	Sfp inh	G9a inh	PLK1 PBD block
C/C=C1\NC(=O)[C@H](CC(N)=O)N(C)C(=O)C([C@@H](C)O)NC(=O)C(CCCc2ccc(OC)cc2)NC(=O)[C@H](C(C)C)NC(=O)/C(=C\C)NC(=O)[C@H](O)[C@@H](C[C@@H](O)CCCCCCC)NC(=O)[C@H](C)NC(=O)CN(C)C(=O)[C@H](CCC(N)=O)NC1=O (stereo not given in full)	-5%	.	33%	.	.	-24%
CN1c2cccc3cccc(c23)N(C)C1(C)C	?	50µM*	?	-23%	-41%[0.0925 µM]	-7%
O=C(O)C1(Nc2ccccc2Cl)CCCC1	0%	.	23%	.	.	0%
O=C(N/N=C/c1cc(Cl)cc([N+](=O)[O-])c1O)NC12CC3CC(CC(C3)C1)C2	50µM*	8.9µM*	?	-1%	10µM*	?
COc1cc(Cl)ccc1OC1(C)CCN(Cc2cccc(OC)c2OC)C1 (stereo not given)	.	.	.	.	.	-3%
Cc1sc(/N=C/c2c(O)ccc3ccccc23)c(C#N)c1C	.	3%	.	15%	10µM*	.
O=C(CSc1nc(-c2ccccc2)cs1)Nc1ccccc1[N+](=O)[O-]	?	25µM*	?	3%	?	-6%
Cc1ccc(NS(=O)(=O)c2ccc(-c3ccccc3)cc2)cc1C	-13%	.	.	.	.	.
CN1CCN(CCCNC(=O)c2ccc(Cn3c(=S)[nH]c4ccc(Br)cc4c3=O)cc2)CC1	?	?	9%	-4%	32µM*	-20%
Cc1cc2c(SCC(=O)Nc3cccc(O)c3)ncnc2s1	50µM*	.	5%[57 µM]	.	.	?
Cc1cc(NS(=O)(=O)c2ccc(NC(=O)c3cc(-c4ccccc4Cl)nc4ccccc34)cc2)no1	-31%	-25%	19%	10%	?	67µM*
CCCCN(C(=O)COC(=O)c1ccc(C=O)cc1)c1c(N)n(CCC)c(=O)[nH]c1=O	-4%	-1%	46%	.	24%[12.7 µM]	-2%
O=c1[nH]cnc2ncc(-c3ccc(O)cc3)nc12	79µM*	.	22%	.	.	1%
O=C(C[n+]1ccc(C(=O)NCc2ccccc2)cc1)c1ccc(OC(F)F)cc1	-10%	16%	32%	-16%	?	-7%
N#CC1=C(Nc2ccccc2)SC=C(c2ccccc2)N=C1N1CCOCC1	-18%	-1%	36%	-15%	50µM*	-6%
Cc1ccc(C)c(CN2C(=O)c3ccccc3S(=O)c3ccc(C(=O)NCc4ccccc4)cc32)c1 (stereo not given)	-14%	-15%	35%	.	-27%[59 µM]	.
CCOc1cc(N2CCOCC2)c(OCC)cc1NC(=O)c1c(-c2ccccc2)noc1C	?	45µM*	-15%	.	-6%[2.33 µM]	-1%
CC1Sc2ccc(C(=O)Nc3ccc(S(=O)(=O)N(C)C)cc3)cc2NC1=O (stereo not given)	-19%	-3%	21%	.	32µM*	4%
Fc1ccc(-c2ccc(CNCc3ccccn3)o2)cc1	50µM*	50µM*	15%	-2%	40µM*	4%
COC(=O)CNC(c1ccccc1)c1cc(Br)ccc1NC(=O)CCN1CCOCC1 (stereo not given)	-29%	-28%	5%	32µM*	3.2µM*	?
O=C(Nc1ccccc1)Nc1ccc(Cl)c(S(=O)(=O)N2CCOCC2)c1	-14%	-4%	42%	-4%	-6%	-3%
